# Experimental data: PubChem BioAssay AID651956 (Broad Institute, 2012)
# Potency and affinity values are given separately. Results filed as inconclusive are left out. Unmarked numbers belong to inactive results. Activity calls are given as the source filed them.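 How the source made its calls: active means in every test run, a fitted half-maximal concentration for signal decrease at or below twice the highest tested concentration; inconclusive means runs disagree, flat 30 to 70% decrease, or poor fit; inactive means the rest.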
# Test: activation of miR-122 Renilla sensor silencing – cell-based, Huh7 psiCHECK-miR122, Renilla luciferase, cherry-picked, dose response (AID 651956);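 further: 0% = median neutral control wells and -100% = median positive control wells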
# Conditions: Huh7 psiCHECK-miR122 Renilla luciferase reporter, 48 h; series mostly up to 35 µM; activity change, negative = signal decrease: at the top concentration
Structure (SMILES),"activity change, negative = signal decrease",outcome
C/C=C/c1ccc([C@@H]2[C@H](CO)N[C@H]2CN(CC)C(=O)CN2CCOCC2)cc1,-20.8%,
O=C(Nc1ccc(F)cc1)N1C[C@@H]2[C@H](c3ccccc31)[C@H](CO)N2C(=O)Cc1ccccc1,-22.4%,
COc1cc(Cl)cc(/C=N\NC(=O)c2ccc3c(c2)OCO3)c1O,42.6%,
CNC(=O)C[C@H]1CC[C@@H]2[C@H](COc3ccc(NC(=O)C(C)C)cc3C(=O)N2C)O1,158%,
CNC(=O)C[C@H]1CC[C@H]2[C@@H](COc3ccc(NC(=O)C4CC4)cc3C(=O)N2C)O1,43.9%,
N#Cc1ccc(NC(=O)Nc2ccc(Oc3ccc(NC(=O)Nc4ccc(C#N)cc4)cc3)cc2)cc1,-58.5%,
C[C@@H]1CN([C@@H](C)CO)C(=O)c2cccc(NC(=O)c3ccc(-c4nccs4)cc3)c2O[C@H]1CN(C)Cc1ccc2c(c1)OCO2,28.6%,
CN(C(=O)c1ccccc1Cl)C1CCCCC1,-12.7%,
CCOc1cc(-c2nccc3cc(OC)c(OC)cc23)cc(OCC)c1OCC,39.5%,
CN1C(=O)c2cc(NC(=O)c3cccs3)ccc2OC[C@H]2O[C@@H](CC(=O)NCCN3CCCCC3)CC[C@H]21,17.9%,
O=C(C1CC1)N(CCN(C(=O)C1CC1)c1ccccc1)c1ccccc1,-22.7%,
C[C@@H]1CN([C@@H](C)CO)S(=O)(=O)c2ccc(C3=CCCC3)cc2O[C@@H]1CN(C)C(=O)c1ccc(F)cc1,-64.2%,
COCC(=O)N1[C@H](CO)[C@@H](c2ccccc2)[C@H]1CN(C)C(=O)c1ccncc1,-29.2%,
CC1(C)CC(=O)c2cnc(NC(=O)c3ccco3)nc2C1,-17.7%,
O=C(NC[C@@H]1[C@H](c2ccccc2)[C@@H](CO)N1Cc1cccnc1)c1ccccn1,141%,
CC(C)C(=O)Nc1ccc2c(c1)C(=O)N(C)[C@@H]1CC[C@H](CC(=O)NCC3CC3)O[C@H]1CO2,-7.96%,
COCCN(C[C@@H]1[C@@H](c2ccccc2)[C@H](CO)N1C(=O)C1CCC1)C(C)=O,161%,
Cc1onc(-c2ccccc2)c1C(=O)NCc1ccccn1,-31.6%,
COCC(=O)Nc1ccc2c(c1)C(=O)N(C)[C@@H]1CC[C@@H](CC(=O)NCCCN(C)C)O[C@@H]1CO2,-13.9%,
CCCNC(=O)C[C@H]1CC[C@@H]2[C@H](COc3ccc(NS(=O)(=O)c4ccccc4C)cc3C(=O)N2C)O1,40.6%,
CN1C(=O)c2cc(NC(=O)c3cccc(F)c3)ccc2OC[C@@H]2O[C@H](CC(=O)NC3CCC3)CC[C@@H]21,,inactive
CNC(=O)C[C@@H]1CC[C@@H]2[C@@H](COc3ccc(NC(=O)Cc4cccs4)cc3C(=O)N2C)O1,-28.9%,
COC(=O)C[C@H]1CC[C@@H]2[C@@H](COc3ccc(NC(=O)c4cscn4)cc3C(=O)N2C)O1,-2.42%,
CCS(=O)(=O)Nc1ccc2c(c1)C(=O)N(C)[C@H]1CC[C@H](CC(=O)NCCCN3CCOCC3)O[C@H]1CO2,1.82%,
CN(C)CCCNC(=O)C[C@H]1CC[C@H]2[C@H](COc3ccc(NS(C)(=O)=O)cc3C(=O)N2C)O1,-3.73%,
COc1cccc(C(=O)Nc2ccc3c(c2)C(=O)N(C)[C@@H]2CC[C@@H](CC(=O)NCc4ccc(F)cc4)O[C@@H]2CO3)c1,22.5%,
